# Measured values as given in PubChem BioAssay (Tox21).
# Inconclusive results are not listed. Active and inactive are the calls of the source. The call rests on the fitted dose curve; in most records, active means well fitted activation curve with a large enough effect in the repeat runs; inconclusive means weak or mixed curves; inactive means flat fitted curve, though single readings scatter.
# Assay: A CellTox Green Cytotoxicity Assay to monitor cytotoxicity in HEK293 cells - 16 hour (AID 1224888); further: nearly all actives have a fitted effect of over 35% in size
# Conditions: CellTox Green fluorescence; series mostly up to 76.8 µM; activity change: at the top concentration
# Text: National Center for Advancing Translational Sciences [NCATS]
# NIH Chemical Genomics Center [NCGC]
# U.S. Environmental Protection Agency [EPA]
# National Institutes of Environmental Health Sciences [NIEHS]
# National Toxicology Program [NTP]
# Cell-based models are critical for drug discovery. Determining the natural cytotoxic effects resulting from test compounds is an essential research activity. A CellTox Green Cytotoxicity Assay to monitor cytotoxicity in real time of continues cell culture during 40 hours of the compound treatment was used to screen Tox21 10K library compounds in Hek293 cells. CellTox Green Cytotoxicity Assay is a nonlytic, homogeneous, biofluorescent method to measure cytotoxicity in cell culture after experimental manipulation. The assay system uses a proprietary asymmetric cyanine dye that is excluded from viable cells but preferentially stains the dead cell's DNA. […] Viable cells produce no appreciable increases in fluorescence. Therefore, the fluorescence signal produced by the binding interaction with dead cell DNA is proportional to cytotoxicity.
# The mixture of Hek293 cell suspension and reagents were dispensed at 600cells/6 ul/well in 1536-well tissue culture treated black solid bottom plates using a Multidrop dispenser. After the assay plates were incubated at a 37 C/5% CO2 incubator for 5 hours, 23 nL of compounds dissolved in DMSO, positive and negative controls was transferred to the assay plate by a pintool work station. The plates were incubated at 37 C for 40 hours. The fluorescence intensity were measured at 0h, 8h, 16h, 24h, 32h and 40h time points using ViewLux plate reader during compound treatment.
# On the % scale 0 is the no-effect control and ±100 the full control effect.
row,Compound,activity change
1,O=C1OC(=O)c2cc([N+](=O)[O-])ccc21,-6.77% (inactive)
2,Nc1nc2c(ncn2CCC(CO)CO)c(=O)[nH]1,"-8.52% [at 35.3 µM, hits give high values] (inactive)"
3,C1C2OC2C2C1C1CC2C2OC12 (stereo not given),0.753% (inactive)
4,NC(N)=NS(=O)(=O)c1ccc(N)cc1,"-10% [at 35.3 µM, hits give high values] (inactive)"
5,C=CCn1c(=O)n([C@@H]2O[C@H](CO)[C@@H](O)[C@H]2O)c2nc(N)[nH]c(=O)c21,"1.56% [at 35.3 µM, hits give high values] (inactive)"
6,CCCc1ccc(N)cc1,-6.27% (inactive)
7,C=C(C)C(=O)OCCCCCCCCCCCCCCCCCC,"0.239% [at 15.8 µM, hits give high values] (inactive)"
8,COc1ccc(COC=O)cc1,0.587% (inactive)
9,CCCCCCCCCCCCI,14% (inactive)
10,Cc1nccn1CC1CCc2c(c3ccccc3n2C)C1=O (stereo not given),"-0.402% [at 35.3 µM, hits give high values] (inactive)"
11,CCCCc1ccc2cccc(S(=O)(=O)O)c2c1,-10.2% (inactive)
12,c1ccc2cnncc2c1,-3.68% (inactive)
13,N#CCN(CC#N)CCN(CC#N)CC#N,1.34% (inactive)
14,CCCCN(CCO)CCO,-1.31% (inactive)
15,CN1[C@@H]2CC[C@H]1CC(NC(=O)n1c(=O)[nH]c3ccccc31)C2 (stereo not given in full),"-5.03% [at 35.3 µM, hits give high values] (inactive)"
16,O=C(O)c1ccccc1-c1ccc(C(F)(F)F)cc1,"2.51% [at 35.3 µM, hits give high values] (inactive)"
17,CCCC(=O)O[C@]1(C(=O)CCl)[C@@H](C)C[C@H]2[C@@H]3CCC4=CC(=O)C=C[C@]4(C)[C@@]3(F)C(=O)C[C@@]21C,"-8.4% [at 35.3 µM, hits give high values] (inactive)"
18,COc1cccc(OC)c1,5.46% (inactive)
19,NC(=O)c1ncn([C@@H]2O[C@H](CO)[C@@H](O)[C@H]2O)c1N,"-21.5% [at 35.3 µM, hits give high values] (inactive)"
20,CCCCOCC(C)OCC(C)O (stereo not given),18.4% (inactive)

row,Compound,activity change
1,CN(C)N=Nc1ccccc1,-11.6% (inactive)
2,N#CC1(O)CCCCC1,-0.95% (inactive)
3,CC/C=C\C#N,-8.64% (inactive)
4,CC(O)CN(CCCN(C)C)CCCN(C)C (stereo not given),0.69% (inactive)
5,CC(=O)NC(Cc1ccccc1)C(=O)O (stereo not given),"-8.88% [at 35.3 µM, hits give high values] (inactive)"
6,Nc1cc(C(Cl)=C(Cl)Cl)c(S(N)(=O)=O)cc1S(N)(=O)=O,"0.887% [at 35.3 µM, hits give high values] (inactive)"
7,C1=C\CC/C=C\CC/C=C\CC/1,-1.54% (inactive)
8,COc1cc(CCC(C)=O)ccc1O,-3.05% (inactive)
9,CCCCCCOC(=O)CC(CC(=O)OCCCCCC)(OC(=O)CCC)C(=O)OCCCCCC,-18.1% (inactive)
10,C(=C(c1ccccc1)c1ccccc1)c1ccccc1,9% (inactive)
11,CCCOCC(C)OCC(C)O (stereo not given),8.16% (inactive)
12,COC(=O)c1ccc(C(=O)OC)c(C(=O)OC)c1,-1.23% (inactive)
13,CCCCCCCCC=O,0.952% (inactive)
14,OCc1ccccn1,"-5.1% [at 35.3 µM, hits give high values] (inactive)"
15,CC(C)[C@H](N)C(=O)OCCOCn1cnc2c(=O)[nH]c(N)nc21,"-20.8% [at 35.3 µM, hits give high values] (inactive)"
16,O=C(O)CCNC(=O)c1ccc(N=Nc2ccc(O)c(C(=O)O)c2)cc1,"-23.3% [at 35.3 µM, hits give high values] (inactive)"
17,Nc1nc(F)nc2c1ncn2[C@@H]1O[C@H](CO)[C@@H](O)[C@@H]1O,"-1.02% [at 35.3 µM, hits give high values] (inactive)"
18,CCCCCCCCCCC1CO1 (stereo not given),-9.13% (inactive)
19,CO[Si](OC)(OC)OC,-8.1% (inactive)
20,C1COCCO1,3.51% (inactive)
